Data on 10 compounds can be found in PubChem BioAssay (EPA / NIEHS).

Records with an inconclusive call do not appear. Calls of active or inactive are those of the source. The calls were made as follows: active = hit-call score of the fitted dose curve at least 0.9, where 1 is the maximum; inconclusive = response in the unintended direction; inactive = score below 0.9.

Sequence of AR (gene 367) (P10275 whole entry, looked up): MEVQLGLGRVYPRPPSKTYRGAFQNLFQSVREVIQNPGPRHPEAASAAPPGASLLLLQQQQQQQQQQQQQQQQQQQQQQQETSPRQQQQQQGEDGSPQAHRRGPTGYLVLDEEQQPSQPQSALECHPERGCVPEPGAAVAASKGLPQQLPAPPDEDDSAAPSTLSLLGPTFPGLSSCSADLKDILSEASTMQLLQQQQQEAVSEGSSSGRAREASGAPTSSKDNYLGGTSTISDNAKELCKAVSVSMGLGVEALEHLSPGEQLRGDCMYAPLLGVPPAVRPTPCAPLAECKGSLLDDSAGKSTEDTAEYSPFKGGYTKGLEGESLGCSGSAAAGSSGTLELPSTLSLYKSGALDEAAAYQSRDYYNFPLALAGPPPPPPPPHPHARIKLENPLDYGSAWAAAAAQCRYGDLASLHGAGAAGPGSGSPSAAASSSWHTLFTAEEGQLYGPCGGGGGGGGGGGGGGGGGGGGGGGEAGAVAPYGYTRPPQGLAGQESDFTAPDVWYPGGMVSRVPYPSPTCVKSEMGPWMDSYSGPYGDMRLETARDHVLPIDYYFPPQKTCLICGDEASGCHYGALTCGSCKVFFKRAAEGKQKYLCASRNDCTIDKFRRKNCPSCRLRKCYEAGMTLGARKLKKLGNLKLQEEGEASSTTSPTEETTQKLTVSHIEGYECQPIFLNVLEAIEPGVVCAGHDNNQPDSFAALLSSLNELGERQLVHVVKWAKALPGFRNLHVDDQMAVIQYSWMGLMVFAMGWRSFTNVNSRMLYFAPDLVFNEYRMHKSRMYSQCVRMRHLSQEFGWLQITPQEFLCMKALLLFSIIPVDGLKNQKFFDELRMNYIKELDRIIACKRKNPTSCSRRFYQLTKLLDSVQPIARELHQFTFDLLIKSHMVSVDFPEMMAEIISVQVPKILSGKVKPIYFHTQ

The target of this experiment is AR (gene 367) (UniProt P10275). Nature of the experiment: ACEA_AR_agonist_80hr: ACEA Biosciences xCELLigence Real-Time Cell Analysis on Androgen Receptor Agonism for Proliferation (AID 2283783).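 Also: hits increase impedance growth signal above DMSO baseline.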 The protocol:
ACEA_AR_agonist is a cell-based, single-readout assay that uses 22Rv1, a human prostate cancer cell line, with measurements taken at 80 hours after chemical dosing in a 384-well plate, although TO5 and TO6 (mc0.srcf) used a 96-well plate. Differences in plate size can be ignored given data normalization.ACEA_AR_agonist_80hr is one of two assay component(s) measured or calculated from the ACEA_AR assay. It is designed to make measurements of real-time cell-growth kinetics, a form of growth reporter, as detected with electrical impedance signals by Real-Time Cell Electrode Sensor (RT-CES) technology.Data from the assay component ACEA_AR_agonist_80hr was analyzed in the positive analysis fitting direction relative to DMSO as the negative control and baseline of activity. Using a type of growth reporter, measures of the cells for gain-of-signal activity can be used to understand the signaling at the pathway-level as they relate to the geneAR Furthermore, this assay endpoint can be referred to as a primary readout, because this assay has produced multiple assay endpoints where this one serves a signaling function. To generalize the intended target to other relatable targets, this assay endpoint is annotated to the nuclear receptor intended target family, where the subfamily is steroidal.
The xCELLigence system Multi-E-Plate stations were used to measure the time-dependent response to chemicals. Each compound was tested in an eight-point, 1:4 serial dilution series starting at a maximum final concentration of 100 uM. A maximum starting concentration of 0.5% DMSO was present in the 100 uM chemical samples and was diluted along with the test article dilution series. The screen was performed in biological duplicate using two separate, 96-well, E-Plates 96 for each dilution series (n = 2). Positive controls (MG132 and testosterone) and a negative control (assay media) were tested in quadruplicate on each testing plate. […] Reference compounds were tested with 8 concentrations with 1:5 serial dilutions. All screening was carried out by ACEA Biosciences, Inc. (San Diego, CA). 22Rv1 cells purchased from ATCC were maintained in media supplemented with 10% fetal bovine serum (FBS). Before screening, 22Rv1 cells were preconditioned in assay medium. Cells were then detached and seeded in E-Plates 96 in assay medium. After overnight monitoring of growth once every hour, compounds were added to […] cells and remained in the medium until the end of the experiment. Cellular responses were then recorded once every 5 min for the first 5 h, and once every hour for an additional 100 h.
The AC50 is the concentration giving half of the maximal activity seen. In the case of `O=C(c1ccc(O)cc1O)c1ccc(O)cc1O`, the AC50 is 187 nM (active). For `CN(C)C(=O)Nc1ccc(Cl)c(Cl)c1`, the compound was called inactive. As for `c1ccc2[nH]c(-c3cscn3)nc2c1`, the result was inactive. Regarding `C[C@]12CC[C@@H]3c4ccc(O)cc4C[C@@H](CCCCCCCCCS(=O)CCCC(F)(F)C(F)(F)F)[C@H]3[C@@H]1CC[C@@H]2O` (stereo not given in full), the outcome was inactive.

Take `CCOC(=O)COc1cc(-n2ncc(C(F)(F)F)c(C)c2=O)c(F)cc1Cl`: the compound was called inactive.

As to `CC1(C)C(C=C(Cl)Cl)C1C(=O)OCc1cccc(Oc2ccccc2)c1` (stereo not given), the compound was classed as inactive.

Take `CSC(=O)c1cccc2nnsc12`: the compound was classed as inactive. Take `O=C(O)C1(C(=O)Nc2ccc(Cl)cc2Cl)CC1`: the compound was classed as inactive. Take `CCCCOCCOCCOCc1cc2c(cc1CCC)OCO2`: the call was inactive. Still for that read-out and setting: the same measure for `COC(=O)CSc1cc(N=c2sc(=O)n3n2CCCC3)c(F)cc1Cl`: “inactive”.
